Hits are enriched below; roughly 4% of the tested compounds scored in any of these assays.
tim23-1 inh: growth inhibitors of tim23-1 mutant yeast, primary screen, luminescence, uHTS; 330,000 tested, 1.3% active; AID 463212, 2010; S. cerevisiae tim23-1 growth, BacTiter-Glo luminescence, 24 h; inhibition, % at 20 µM;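 active means growth inhibition of the mutant yeast at or above 50%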;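 further: temperature-sensitive mutant grown at 25 °C; plate controls were DMSO-treated mutant yeast for no effect and medium wells lacking yeast for full effect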
TIM10 inh: growth inhibitors of isogenic TIM10 control yeast, primary screen, counter-screen for tim10-1 yeast inhibitor project, luminescence, uHTS; 330,000 tested, 1.4% active; inhibition, % at 10 µM; S. cerevisiae TIM10 strain growth, BacTiter-Glo luminescence, 24 h;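 active means inhibition of 40% or more at the single tested concentration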;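 further: wild-type TIM10 isogenic control strain grown at permissive 25 °C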
NLRP3 yeast inh: NALP3 inflammasome inhibitors in reconstituted yeast, primary screen, luminescence, uHTS; Yeast reconstituted NLRP3/ASC/caspase-1, beta-gal luminescence, 24 h; inhibition, % at 10 µM; 330,000 tested, 0.39% active; AID 2825, 2010;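 active means inhibition of 50% or more; inactive means inhibition below 50%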;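 further: plate controls were induced DMSO wells for no effect and uninduced yeast grown without galactose for full effect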
NALP1 inh: NALP1 inflammasome inhibitors in reconstituted yeast, colorimetric, S. cerevisiae, triplicate retest | S. cerevisiae NALP1/ASC/caspase-1 growth, X-gal OD620, 72 h | inhibition, % at 10 µM | 280,000 tested, 0.61% active; in the data active means inhibition mostly above about 24%, no sharp cut-off; inactive means mostly below about 32%
tim10-1 inh: growth inhibitors of tim10-1 mutant yeast, primary screen, luminescence, uHTS; S. cerevisiae tim10-1 ts strain growth, BacTiter-Glo, 24 h; inhibition, % at 20 µM; 330,000 tested, 2.2% active; AID 463190, 2010;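 active means inhibition of at least 40%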;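 further: mutant grown at 25 °C; 0% = DMSO wells with yeast and 100% = wells holding no yeast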
tim10-1 conf: growth inhibitors of tim10-1 mutant yeast, confirmation, single concentration, luminescence, S. cerevisiae; shares compounds with tim10-1 inh; S. cerevisiae tim10-1 ts strain growth, BacTiter-Glo, 24 h; inhibition, % at 20 µM; 7,400 tested, 56% active;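 active means inhibition of yeast growth at or above a set limit in either of two repeat tests at 20 µM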;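 further: tim10-1 mutant grown at permissive 25 °C to find synthetic lethal compounds; 0% = DMSO yeast wells and 100% = medium wells without yeast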
* hit, by the source's call; / = no result shown.

SMILES	tim23-1 inh	TIM10 inh	NLRP3 yeast inh	NALP1 inh	tim10-1 inh	tim10-1 conf
CN1C(=O)/C(=C\c2ccccc2)Sc2ccc(C(=O)N3CCN(c4ccccn4)CC3)cc21	/	/	/	-14	/	/
Fc1ccc(-c2nnc(CN3CCN(c4ncc(C(F)(F)F)cc4Cl)CC3)o2)cc1	31	7	10	4	49*	24
CCCOc1ccccc1NC(=O)/C=C/C(N)=O	32	37	33	59*	62*	56*
Cc1ccc(C(=O)Nc2ccc(C(=O)N3CCCCC3C)cc2)cc1 (centres undefined)	22	13	-2	-21	47*	26
O=C(CSCC(=O)Nc1ccccc1)N/N=C/c1c(O)ccc2ccccc12	-13	38	16	-14	42*	16
O=C(NCc1cccc(C(F)(F)F)c1)C1CCCN(c2cnccn2)C1 (centres undefined)	3	17	-6	22	8	/
COc1cc(C)c(NC(=O)Cc2ccsc2)cc1OC	15	-7	13	-30	17	/
COc1ccc(N2CCN(C(CNC(=O)C(=O)NC3CCCC3)c3ccco3)CC2)cc1 (centres undefined)	7	-3	6	/	-11	/
COc1cc2c(cc1OC)C(c1ccc(Cl)cc1)=NCC2	-4	8	32	/	-2	/
COC(=O)c1sc2nc(C)c([N+](=O)[O-])c(C)c2c1N	35	20	36	33	50*	25
COc1ccccc1CC(=O)Nc1ccon1	10	14	17	26	4	/
COc1cc(Cl)c(C)cc1NC(=O)CSc1ccc(NC(C)=O)cc1	29	9	19	28	42*	29
CN1CCN(C(=S)NC(=O)/C=C/c2cccc3ccccc23)CC1	19	18	-2	/	51*	9
Nc1nc(Cl)cc(N2CCC(c3cc(-c4ccc(Cl)cc4)n[nH]3)CC2)n1	48	35	8	-12	84*	73*
CCC(C)c1ccc(NC(=O)C2CCCN(c3ncccn3)C2)cc1 (centres undefined)	43	37	7	-18	42*	41*
Cc1ccccc1-n1c(-c2csc(C)c2C)n[nH]c1=S	16	18	4	19	28	/
O=C(N/N=C/c1ccc2c(c1)OCO2)c1ccc2c(c1)OCO2	1	-1	12	2	-9	/
CCN(CC)c1ccc(Nc2nc(-c3cccnc3)cs2)cc1	30	2	34	26	49*	33*
Cc1cccc(N2CCN(C(=O)CCC(=O)N3Cc4ccccc4Oc4ncccc43)CC2)c1C	26	-12	18	17	54*	-20
COc1ccccc1N1CCN(C(=O)c2cc(-c3ccc(F)cc3)on2)CC1	49	27	19	17	30	/
S=C(NCc1ccco1)N1CCN(c2ccc(Cl)cc2)CC1	31	32	22	14	49*	23
O=C(COC(=O)c1ncc(Cl)c(Cl)c1Cl)NC1CCCCCC1	30	11	-1	/	43*	19
Cc1ccc(C)c(NC(=S)N2CCN(c3cccc(C(F)(F)F)c3)CC2)c1	-4	-17	-22	11	19	/
COc1cc(C(=O)O/N=C(\N)Cc2ccc([N+](=O)[O-])cc2)cc(OC)c1OC	22	25	-18	0	63*	53*
CCOc1ccccc1C(=O)Nc1cc(OC)ccc1OC	42	39	29	4	43*	37*
Cc1cccc(C(=O)O/N=C/c2ccc(Br)cc2)c1	19	27	9	-5	27	/
N#CC1=C(SCC(=O)c2ccc(Cl)cc2)NC2=C(C(=O)CCC2)C1c1ccco1 (centres undefined)	25	31	8	2	46*	23
Nc1c(Cl)c(Cl)nc(C(=O)OCC(=O)NC2CCCCC2)c1Cl	37	10	14	9	16	/
O=C(NC1CCCCCC1)C1c2ccccc2C(=O)N1Cc1cccnc1 (centres undefined)	-2	-2	2	22	13	/
